In the supplement of paper PMC11417369:
± gives the standard deviation of the averaged measurements. Over roughly 25,000 sequences, “ln(normalized median fluorescence intensity)” has its median near 7.9; the highest 2% begin near 11. The sample holds the highest values, similar sequences and a random draw of the others, so the mix is not that of the screen.

The sequences below were run on PfAP2-I AP2 domain 3 (GST-tagged) (assay: gcPBM binding intensity (ln(normalized median fluorescence intensity)); higher = stronger DNA binding).
Outline: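 DNA-binding domains from P. falciparum, fused to GST and produced in E. coli, were put on an Agilent 4 × 180k double-stranded probe array for 1 h in 1× PBS holding 1% milk, 0.2 mg/ml BSA, 0.5% salmon testes DNA and 0.03% Triton X-100. Probes were primer-extended, 36 bp long and drawn from intergenic genomic regions, with negative controls included. After Alexa488 anti-GST antibody detection and a 488 nm scan, binding intensity was set as the highest Masliner-normalised natural-log median intensity across replicate spots of either probe orientation.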

Sequence	gcPBM binding intensity (ln)
TATTAAAAGTAAAAAACACACATGGATATATACATA [CACACA_site3959]	7.67 ± 0.64
CATATATATATATGAACACACAAAAAGAATATTTCC [CACACA_site1493]	7.62 ± 0.63
TATAAAATAAATTGTGCACACATATTTATAAATATG [CACACA_site2330]	10.71 ± 0.078
TTAAAATGAAGAAGTGCACACATATATATATTTATA [CACACA_site8063]	9.67 ± 0.18
AAATAAATTTGACCAGTGCAATAACTTTGTATACCT [GTGCAC_site9446]	11.2 ± 0.64
GCTTCTTAATATCATACACACATAGATATATTTATA [CACACA_site5676]	8.11 ± 0.58
TATATATAAATATATGTGCACTTTTTATATTTATAT	11 ± 0.13
ATATATATATATAGTGCACACATATAAAATATATAT [CACACA_site8884]	11.5 ± 0.15
AATATATATTTATATTGTACATATATATATATTTCT [XGTACX_site2603]	7.55 ± 0.34
ACCATATAATTTTTTTGTACATAATGATTTTTTTTT [XGTACX_site1104]	7.99 ± 0.45
TATTTTTGGTTATGTGTGCACTATGAACAACAAAAT	11.4 ± 0.26
TTTTTTTTCTAAATTATATGAAAATATATGTTATGT [GTGCAC_negctrl_site85]	7.79 ± 0.23
AAATTATAATATAATACACACATAAAAAAAAAATCA [CACACA_site3634]	7.76 ± 0.45
AAAAAAAAAATATATTGTACAATATTGTAGCTATAT [XGTACX_site7180]	7.67 ± 0.49
TAAACGTTAGTATGTGTGCACATTAGTAATTTAAAA	9.65 ± 0.3
TATGAATGTATATGTTGTACATATAAATATTTATAT [XGTACX_site1146]	7.72 ± 0.34
GTGTAGTAAAATCGATGTACGTACAAATCAATTATT [XGTACX_site7662]	8.06 ± 0.39
TTTTTCTATAAAAAATGTACATATTTTATGAAGGAA [XGTACX_site821]	7.96 ± 0.5
GGTTAAAAAAAGCATACACACTATCCTCTTTGCTCT [CACACA_site7246]	7.9 ± 0.65
TTTTTTTTTTATTGTACATGCAAAAAATTCCACACA [TGCATGCA_site279]	8.31 ± 0.32
TATATATGTATAAGAGTGCATATGCATATATGTATA [GTGCAC_site9692]	9.85 ± 0.014
ATATATATATATATAGTGCATAATGTTTTAATAGAT	11 ± 0.33
TATATATATATGTAATGTACATAAATTTTATACCTT [XGTACX_site6991]	9.27 ± 0.53

Sequence	gcPBM binding intensity (ln)
TGAATATTTCTATATACACACATATAAATATAAATA [CACACA_site7593]	7.55 ± 0.31
TGTATAAATATAATCACACATATATATATATATATA [CACACA_site4365]	9.32 ± 0.53
TAAATTAATAAACAAGTGCATATATATATATATATA	10 ± 0.49
TATTTTATTTGTATATTCATTTGTATAATATAAATA [TGCATGCA_negctrl_site267]	7.37 ± 0.55
TATATATATATATAAGTGCATATAAAAATCGTTCGT	10.3 ± 0.11
GTGGTTATATATTAAGTGCATATTATAATTTTAAAC	9.56 ± 0.14
ATATATATAATATAGGTGCACTACTTATTTAAAAAA	11.6 ± 0.2
ATATAAAATATGAGTAGTACATATTTTCTCATCTTA [XGTACX_site8595]	7.55 ± 0.38
TGTATGTTTGGGTGCACACATAAATATTATATATAG [CACACA_site3397]	10.5 ± 0.57
ATGAAACACTCCATAGTGCAAAATATATATTATATT	10.27 ± 0.057
TTGTTCTTTTGAAAGGTGCAAAAGAAAAATAATTAA	11.1 ± 0.54
AAGACTCTTTGTCCTTGTACATATATTTTTATGTTT [XGTACX_site3711]	7.76 ± 0.59
ATAAAATAAAGGAAAAATATTAAGTTTTAAGAAAAT [CACACA_negctrl_site1066]	7.6 ± 0.76
TTTTTTAAAATATAAAATATGTACAAATATGTTGAA [GTGCAC_negctrl_site379]	7.97 ± 0.3
TTATAATATTAATGTGCACACAATTAAAATATTATA [CACACA_site2046]	10.6 ± 0.26
TCCTTATAAATATATATATAATATATATATATATAT [CACACA_negctrl_site293]	8.86 ± 0.2
ACAAAAAAAAACGTGGTGCATTAATAATATTGTATA [GTGCAC_site9469]	11.7 ± 0.3
AAAAAAAAAAAAAAAGTGCATTAATAAATTTTAATA	11.5 ± 0.61
TATGTATAAATATATGCACACATATATATATTTATA [CACACA_site9150]	8.85 ± 0.26
ATTTTTTTTTTTTTTTTTTTTGCACCATAAAATAAT [CACACA_negctrl_site1324]	11.2 ± 0.56
TCATATATATTATACACACACATATATAAATATATA [CACACA_site967]	7.87 ± 0.54
TAAATAAATAAAAATAGTACATAATTATTATTATTA [XGTACX_site4981]	7.42 ± 0.22
ATTTAATATCACAATATATTTTTTACCCTTATCAGC [CACACA_negctrl_site491]	7.59 ± 0.76
